# Reference: PubChem BioAssay (NCATS)
# Results filed as inconclusive are left out. Unmarked numbers belong to inactive results. Activity calls are given as the source filed them. Calls come from the whole dose curve; as a rule, active = well fitted inhibition curve with a large enough effect; inconclusive = small, poorly fitted or top-dose-only effect; inactive = flat fitted curve, though single readings scatter. Where a SMILES comes first, the peptide text is derived from it. Bridges are numbered along the chain shown (N, C = ends). [ ]: non-standard residue; d: D form. The star is where a group is joined. X2 = CC[C@H](C)CCCCC(=O)*; Dab = NCC[C@H](N)C(=O)O
# Assay: P-glycoprotein substrates identified in KB-8-5-11 adenocarcinoma cell line, qHTS therapeutic library screen (AID 1346987); note: nearly all actives have a fitted effect of over 65% in size
# Details: KB-8-5-11 (P-gp overexpressing) viability, CellTiter-Glo, 72 h; series mostly up to 44.5 µM; activity change, negative = cytotoxicity: at the top concentration
# Source text: The ATP-binding cassette transporters P-glycoprotein (P-gp) is known to limit brain penetration of many chemotherapy drugs. […] As such, we developed a high-throughput screen (HTS) to identify substrates of P-gp from a series of chemical libraries including the National Center for Advancing Translational Sciences Pharmaceutical Collection NPC, 2,816 compounds), testing a total of 10,804 compounds, most of which have known mechanisms of action. We used the CellTiter-Glo viability assay to test library compounds against the parental KB-3-1 human cervical adenocarcinoma cell line and the colchicine-selected sub-line KB-8-5-11 that over-expresses P-gp. KB-8-5-11 cells were also tested in the presence of a P-gp inhibitor (tariquidar) to assess reversability of transporter-mediated resistance. Of the tested compounds, a total of 90 P-gp substrates were identified including 55 newly identified P-gp substrates. Substrates were confirmed using an orthogonal killing assay against HEK-293 cells transfected with P-gp. As exemplars, we confirmed that […] (cyclin-dependent kinase inhibitor); AT9283, (Janus kinase 2/3 inhibitor); ispinesib (kinesin spindle protein inhibitor); gedatolisib (PKI-587, phosphoinositide 3-kinase/mammalian target of rampamycin inhibitor); GSK-690693 (AKT inhibitor); and KW-2478 (heat shock protein 90 inhibitor) were substrates , and direct ATPase stimulation was assessed. ABCG2 was also found to confer high levels of resistance to AT9283, GSK-690693 and gedatolisib, while ispinesib, AT7519 and KW-2478 were weaker substrates.
# The HeLa derivative cell line, KB-3-1, and its colchicine-selected, P-gp-overexpressing subline, KB-8-5-11 were maintained in DMEM with 10% FCS and Pen/Strep with glutamine at 37 degree C in 5% CO2. For KB-8-5-11 cells, colchicine was added to the medium at a concentration of 100 ng/mL. HEK-293 cells transfected with empty vector (pcDNA) or vector containing human ABCB1 (MDR-19) or ABCG2 (R-5) have been described previously (Robey, Lin, Qiu, Chan & Bates, 2011) and were maintained in EMEM supplemented with 10% FCS, Pen/Strep and glutamine with 2 mg/ml G418 to select for the expression of the transporter. Cultures were confirmed to be free of mycoplasma infection using the MycoAlert Mycoplasma Detection Kit (Lonza, Walkersville, MD). For the screen, assay medium was identical to culture medium except for KB-8-5-11 where colchicine was excluded from the medium.
# All cell lines were plated into 1536-well plates at 500 cells/well in 5 uL media. Compounds were then pinned in dose-response using a 1536-head pin tool (Kalypsis, San Diego, CA) and plates were incubated at 37 degree C in 5% CO2 for an additional 72 h. CellTiter-Glo reagent (Promega) was dispensed into the wells, incubated for 5 min and luminescence was read on a ViewLux instrument (Perkin-Elmer). Cytotoxic compounds were defined as those that yielded a curve class of -1.1, -1.2, -2.1, -2.2, -2.3, or -2.4, a maximum response of >50% and an AC50 of < 10 uM. Cherry-picked hits from screening analysis were tested with both the KB pair of cell lines, and the pcDNA (empty vector control) and MDR-19 (P-gp overexpressing) pair were tested, in the absence and presence of tariquidar.
# % is set by controls: 0 for no effect and ±100 for the full control effect; potency is the fitted concentration of half-maximal effect.
SMILES,Potency,"activity change, negative = cytotoxicity",outcome
CO[C@@H]1[C@@H](O[C@@H]2O[C@H](C)[C@@H](O[C@H]3C[C@@](C)(O)[C@@H](OC(=O)CC(C)C)[C@H](C)O3)[C@H](N(C)C)[C@H]2O)[C@@H](CC=O)C[C@@H](C)[C@@H](O)/C=C/C=C/C[C@@H](C)OC(=O)C[C@H]1O,inactive,–,–
CC1(C)CC[C@]2(C(=O)O)CC[C@]3(C)C(=CCC4[C@@]5(C)C[C@@H](O)[C@H](O)C(CO)(CO)C5CC[C@]43C)C2[C@@H]1O (stereo not given in full),7.96 µM (active),–,–
O=C(Nc1ccc(-c2ccc(Cl)c(Cl)c2)cc1)C1=C(O)c2ccccc2S(=O)(=O)N1,–,0.0285%,–
NCCC(=O)[N-][C@@H](Cc1cnc[nH]1)C(=O)O.[Zn],–,10.5%,–
COc1cc(OC)c2c(=O)[nH]c(-c3cc(C)c(OCCO)c(C)c3)nc2c1,–,-10.4%,–
COC1CCN(c2cccc(-c3cc(NC(C)=O)nc(-n4nc(C)cc4C)n3)n2)CC1,20.6 µM (active),–,–
CCCCCCCCC(=O)N[C@H](CN1CCCC1)[C@H](O)c1ccc2c(c1)OCCO2,16.4 µM (active),–,–
CCOC(=O)[C@H](CCc1ccccc1)N[C@H]1CCCN2CCC[C@@H](C(=O)O)N2C1=O,–,-7.1%,–
C=C1C(=O)O[C@@H]2[C@H]1CC(=O)[C@H](C)[C@@](O)(C(=O)/C=C/C)[C@H]2OC(=O)C(C)CC (stereo not given in full),5.7 µM (active),–,–
CN(C)[C@@H]1CCc2[nH]c3ccc(NC(=O)c4ccc(F)cc4)cc3c2C1,–,-5.44%,–
CC(=O)OC1CC(C)(C(=O)O)CC2C3=CC(=O)C4C5(C)CCC(OC6OC(C(=O)O)C(O)C(O)C6OC6OC(C(=O)O)C(O)C(O)C6O)C(C)(C)C5CCC4(C)C3(C)CCC12C (stereo not given),–,0.92% [at 9.29 µM],–
Clc1ncoc1-c1c[nH]c2ccccc12,–,-2.16%,–
CC[C@H](C)/C=C(C)/C=C/C1=CC2=CC(=O)[C@]3(C)OC(=O)[C@@H](C(C)=O)[C@@H]3C2=CO1,–,3.81%,–
O=C(NCCO)c1cccc(-c2cc(Nc3ccc(OC(F)(F)F)cc3)ncn2)c1,–,-23.1%,–
N#Cc1ccc(COC[C@H]2O[C@@H](n3c(NCc4ccc(Cl)c(Cl)c4)nc4c(N)ncnc43)[C@H](O)[C@@H]2O)cc1,–,–,inactive [at 17.3 µM]
COc1c(CCC(=O)O)cccc1O[C@@H]1O[C@H](CO)[C@@H](O)[C@H](O)[C@H]1O,–,–,inactive
Cc1ccc(C(=O)Nc2ccc(CN3CCN(C)CC3)c(C(F)(F)F)c2)cc1C#Cc1cnc2[nH]ncc2c1,20.6 µM (active),–,–
CC(=O)c1c(C)cc2cccc(O)c2c1O[C@@H]1O[C@H](CO)[C@@H](O)[C@H](O)[C@H]1O,–,7.57%,–
CN(C(=O)CO)c1c(I)c(C(=O)NCC(O)CO)c(I)c(C(=O)NCC(O)CO)c1I (stereo not given),–,-17.8%,–
COC[C@H](c1ccc(C(F)(F)F)cc1)N1CCN(C2(C)CCN(C(=O)c3c(C)ncnc3C)CC2)C[C@H]1C,–,-7.33%,–

SMILES,Potency,"activity change, negative = cytotoxicity",outcome
C=C(C)C(=O)OC1CC2(C)OC(=CC2=O)C(=C)CC2OC(=O)C(=C)C12 (stereo not given),10.1 µM (active),–,–
COC(CCc1ccc(O)cc1)CC(=O)CCc1ccc(O)cc1 (stereo not given),–,-0.254%,–
COC(=O)C1=COC(O[C@@H]2O[C@H](CO[C@@H]3O[C@H](COC(=O)/C=C\c4ccc(O)cc4)[C@@H](O)[C@H](O)[C@H]3O)[C@@H](O)[C@H](O)[C@H]2O)C2C(CO)=CCC12 (stereo not given in full),–,3.67% [at 17.3 µM],–
CCC(CC)Nc1nc(C)c(-c2ccc(OC(F)(F)F)cc2OC)nc1OC,–,-0.463%,–
CC[C@H](C)CCCCC(=O)N[C@@H](CCN)C(=O)N[C@H](C(=O)N[C@@H](CCN)C(=O)N[C@H]1CCNC(=O)[C@H]([C@@H](C)O)NC(=O)[C@H](CCN)NC(=O)[C@H](CCN)NC(=O)[C@H](CC(C)C)NC(=O)[C@@H](CC(C)C)NC(=O)[C@H](CCN)NC1=O)[C@@H](C)O (X2-[Dab]T[Dab][Dab][Dab][dL]L[Dab][Dab]T; lactam 4-C),–,14.9%,–
CCCn1cc2c(nc(NC(=O)Nc3ccc(OC)cc3)n3nc(-c4ccco4)nc23)n1,–,3.1%,–
COc1cc2ncnc(Nc3cccc(I)c3)c2cc1OC,5.8 µM (active),–,–
C[C@@H]1C[C@H]2O[C@@]3(O[C@@H]2C(C)(C)O)C(O)[C@@]2(C)C4CCC5C(C)(C)[C@@H](O[C@H]6OC[C@H](O)[C@@H](O)[C@@H]6O)CC[C@@]56C[C@@]46CC[C@]2(C)C13 (stereo not given in full),–,3.31% [at 17.3 µM],–
CCCC1(CCC)CCC2(CCN(CCCN(CC)CC)C2)CC1,2.31 µM (active),–,–
O=C(NCCCN1CCC2(CC1)OCc1ccccc12)[C@H]1CCCN1Cc1ccccc1,–,-10.9%,–
NCCCNCCCCNC(=O)C(O)NC(=O)CCCCCCN=C(N)N (stereo not given),–,-27.9%,–
C=C1C(=O)O[C@@H]2[C@H]1CC[C@H](C)[C@]1(CCC(=O)O1)C2(C)O (stereo not given in full),–,-8.78%,–
CN1CCC(c2cn(C)c3ccc(OS(=O)(=O)c4c(F)cccc4F)cc23)CC1,18.4 µM (active),–,–
CC(C)(C)[C@H](NC(=O)c1ccc(N)c(Cl)c1)C(=O)N1CCC[C@H]1C(=O)N[C@H](C#N)CC(=O)O,–,9.42%,–
O=C(NCC1CCN(Cc2cccc(Cl)c2)CC1)[C@@H]1CCCN(c2ncnc3c2nc2n3CCCC2)C1,–,-5.04%,–
CC(C)(Cc1nc(-c2ccc(O)cn2)no1)C(=O)NC1=C(C(=O)O)CCCC1,–,-1.26%,–
O=C(CSc1nc2ccccc2c(=O)n1-c1ccccc1)Nc1ccc2c(c1)CCC2,–,-14.9%,–
C=C1CC2[C@@]3(C)C=CC(=O)C(C)(C)C3=C(O)C(=O)[C@@]2(C)C2(C(=O)OC)C(=O)C(C)OC(=O)[C@@]12C (stereo not given in full),8.93 µM (active),–,–
O=C(NNc1nc2cc(F)ccc2n2cccc12)c1cnccn1,2.31 µM (active),–,–
CCOc1ccc(CCNC(=O)c2cc3sc(Cl)cc3n2C)cc1OCC,–,-20.2%,–
